These results are taken from PubChem BioAssay (Tox21).

Records with an inconclusive call do not appear. A call without a number means that no potency is given here. Values without a mark were called inactive. The source made the active and inactive calls. Unless noted, calls come from the whole dose curve.

5-hydroxytryptamine receptor 2A (Homo sapiens), sequence (P28223 whole entry, looked up): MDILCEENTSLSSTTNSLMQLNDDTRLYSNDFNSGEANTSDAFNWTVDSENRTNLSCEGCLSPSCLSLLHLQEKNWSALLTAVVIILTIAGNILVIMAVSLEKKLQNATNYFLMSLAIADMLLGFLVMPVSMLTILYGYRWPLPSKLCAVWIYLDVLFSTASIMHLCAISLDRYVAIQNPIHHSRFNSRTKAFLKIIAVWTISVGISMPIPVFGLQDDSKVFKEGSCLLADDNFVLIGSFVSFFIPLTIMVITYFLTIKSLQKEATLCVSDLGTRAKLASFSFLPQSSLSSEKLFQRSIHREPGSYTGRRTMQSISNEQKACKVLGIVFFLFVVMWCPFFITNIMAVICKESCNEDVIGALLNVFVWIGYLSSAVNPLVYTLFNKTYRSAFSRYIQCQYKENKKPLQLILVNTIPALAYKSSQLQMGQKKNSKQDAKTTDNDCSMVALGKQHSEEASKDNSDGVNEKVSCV

System in one experiment: not listed separately
The experiment can be described thus: p53 small molecule agonists, cell-based qHTS assay: qHTS cell viability counter screen (AID 1963581). Note: nearly all actives have a fitted effect of over 45% in size. Conditions: p53RE-bla HCT-116 viability, ATP luminescence, 16 h; series mostly up to 66 µM. Put shortly:
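In the same plates used for the p53 bla reporter, HCT-116 cells given compounds for 16 h at 37 C received CellTiter-Glo; luminescence was recorded 30 min later at room temperature.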
In the case of `O=Cc1cccc([N+](=O)[O-])c1`, the Potency result was “inactive”.

With `CC(COCCO)OCCO` (configuration not stated), the Potency result was “inactive”.

Regarding `NC(=O)N[C@@H](CCC(=O)O)C(=O)O`, the Potency result was “inactive”.

For the compound `COc1ccc2cc(C=O)ccc2c1`, the Potency entry is “inactive”.

With `CC(O)CCCCn1c(=O)c2c(ncn2C)n(C)c1=O` (configuration not stated), the Potency entry is “inactive”.

In the case of `NC(=O)CCCCC(N)=O`, the Potency result is “inactive”.

In the case of `NCC1CCCC(CN)C1` (configuration not stated), the Potency result was “inactive”.

For the compound `CC(=O)CC(=O)Nc1ccc2[nH]c(=O)[nH]c2c1`, the Potency entry was “inactive”.

On to `Oc1ccc(O)c2c(O)cccc12`, for which the Potency entry was “inactive”.

Take `CCCOC(C)=O`: the Potency entry is “inactive”.

As for `CCCCCCCCCCCC[N+](C)(C)CCCS(=O)(=O)[O-]`, the Potency result was “inactive”.

With `CC(C)=C1CC[C@@H](C)CC1=O`, the Potency entry was “inactive”.

As to `O=C(O)c1ccc([N+](=O)[O-])cc1`, the Potency entry was “inactive”.

Turning to `C=CCCCCCCCCC(=O)OCCCC`, the Potency result was “inactive”.

In the case of `CC(=O)NCCO`, the Potency result is “inactive”.

Take `NNC(=O)c1cccc(C(=O)NN)c1`: the Potency entry was “inactive”.

On to `O=C(C(=O)c1ccco1)c1ccco1`, for which the Potency entry is “inactive”.

Regarding `COc1ccc(Cl)cc1C`, the Potency entry was “inactive”.

Regarding `Nc1ncnc2c1ncn2Cc1c(F)cccc1Cl`, the Potency entry is “inactive”.

On to `NC(=S)Nc1cccc2ccccc12`, for which the activity change, negative = cytotoxicity is 19.8% [at 5.99 µM].

Turning to `NCCOCCN`, the Potency entry was “inactive”.

As for `O=C1OC(CN2CCOCC2)CN1/N=C/c1ccc([N+](=O)[O-])o1` (configuration not stated), the Potency entry was “inactive”.

For `N[C@H]1C(O)O[C@H](CO)[C@@H](O)[C@@H]1O` (some centres not stated), the Potency entry was “inactive”.

As for `C=C(C)[C@H]1CC=C(C)CC1`, the Potency result was “inactive”.

In the case of `CC1=CC[C@@H](C(C)(C)O)CC1`, the Potency entry was “inactive”.

For the compound `CCCCCCCCCCCCCCC(=O)O`, the Potency entry was “inactive”.

For the compound `CC(COC(=O)c1ccccc1)OC(=O)c1ccccc1` (configuration not stated), the Potency entry is “inactive”.

As to `F[Si-2](F)(F)(F)(F)F`, the Potency entry is “inactive”.

As to `NNS(=O)(=O)c1ccc(Oc2ccc(S(=O)(=O)NN)cc2)cc1`, the Potency result was “inactive”.

Regarding `O=C(O)CONC(=O)c1ccccc1`, the Potency entry was “inactive”.

`OCC1CC2CC1C1CCC(CO)C21` (configuration not stated): the Potency entry is “inactive”.

With `O=C1CCC(=O)N1`, the Potency result was “inactive”.

Regarding `CCC(=O)OC/C=C(\C)CCC=C(C)C`, the Potency entry was “inactive”.

With `CC(O)CNCC(C)O` (configuration not stated), the Potency entry was “inactive”.

On to `OCc1ccccc1O`, for which the Potency entry was “inactive”.

`CCOC(=O)c1cccc(N)c1`: the Potency result is “inactive”.

In the case of `CNCCO`, the Potency result is “inactive”.

`N#CCN(CC#N)CCN(CC#N)CC#N`: the Potency entry was “inactive”.

`CCCOCCOCCOCCO`: the Potency entry is “inactive”.

System in another experiment: not listed separately
Nature of the experiment: p53 small molecule agonists, cell-based qHTS assay (AID 1963582; active = well fitted activation curve with a large enough effect in the signal ratio in the repeat runs, not every such curve was filed as active; the % refers to the signal ratio). To be noted: HCT-116 p53RE-bla reporter, beta-lactamase FRET ratio, 16 h; series mostly up to 66 µM. Put shortly: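 Compounds are pin-transferred in DMSO onto p53RE-bla cells and incubated 16 h at 37 C. The B/G FRET beta-lactamase substrate is then applied for 2 h at RT and fluorescence recorded.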
Background: Quantitative high-throughput screening tests each substance at several concentrations.
With `O=Cc1cccc([N+](=O)[O-])c1`, the Potency entry is “inactive”.

For the compound `CC(COCCO)OCCO` (configuration not stated), the Potency result was “inactive”.

As to `NC(=O)N[C@@H](CCC(=O)O)C(=O)O`, the Potency entry is “inactive”.

Take `COc1ccc2cc(C=O)ccc2c1`: the Potency entry was “inactive”.

Regarding `CC(O)CCCCn1c(=O)c2c(ncn2C)n(C)c1=O` (configuration not stated), the Potency entry is “inactive”.

Take `NC(=O)CCCCC(N)=O`: the Potency result was “inactive”.

Turning to `NCC1CCCC(CN)C1` (configuration not stated), the Potency entry was “inactive”.

For `CC(=O)CC(=O)Nc1ccc2[nH]c(=O)[nH]c2c1`, the Potency entry was “inactive”.

Turning to `Oc1ccc(O)c2c(O)cccc12`, the Potency entry was “inactive”.

`CCCOC(C)=O`: the Potency result was “inactive”.

With `CCCCCCCCCCCC[N+](C)(C)CCCS(=O)(=O)[O-]`, the Potency result is “inactive”.

Turning to `CC(C)=C1CC[C@@H](C)CC1=O`, the Potency result was “inactive”.

`O=C(O)c1ccc([N+](=O)[O-])cc1`: the Potency entry was “inactive”.

For the compound `C=CCCCCCCCCC(=O)OCCCC`, the Potency entry was “inactive”.

In the case of `CC(=O)NCCO`, the Potency entry was “inactive”.

`NNC(=O)c1cccc(C(=O)NN)c1`: the Potency result is “inactive”.

With `O=C(C(=O)c1ccco1)c1ccco1`, the Potency result is “inactive”.

On to `COc1ccc(Cl)cc1C`, for which the Potency result was “inactive”.

Take `Nc1ncnc2c1ncn2Cc1c(F)cccc1Cl`: the Potency result was “inactive”.

Turning to `NC(=S)Nc1cccc2ccccc12`, the activation is -2.75% [at 5.99 µM].

As for `NCCOCCN`, the Potency entry is “inactive”.

In the case of `O=C1OC(CN2CCOCC2)CN1/N=C/c1ccc([N+](=O)[O-])o1` (configuration not stated), the Potency entry is “inactive”.

As to `N[C@H]1C(O)O[C@H](CO)[C@@H](O)[C@@H]1O` (some centres not stated), the Potency result was “inactive”.

Regarding `C=C(C)[C@H]1CC=C(C)CC1`, the Potency result was “inactive”.

For the compound `CC1=CC[C@@H](C(C)(C)O)CC1`, the Potency entry was “inactive”.

As to `CCCCCCCCCCCCCCC(=O)O`, the Potency entry is “inactive”.

For the compound `CC(COC(=O)c1ccccc1)OC(=O)c1ccccc1` (configuration not stated), the Potency entry was “inactive”.

With `F[Si-2](F)(F)(F)(F)F`, the Potency result was “inactive”.

With `NNS(=O)(=O)c1ccc(Oc2ccc(S(=O)(=O)NN)cc2)cc1`, the Potency result was “inactive”.

As to `O=C(O)CONC(=O)c1ccccc1`, the Potency entry is “inactive”.

With `OCC1CC2CC1C1CCC(CO)C21` (configuration not stated), the Potency result is “inactive”.

Regarding `O=C1CCC(=O)N1`, the Potency result is “inactive”.

For `CCC(=O)OC/C=C(\C)CCC=C(C)C`, the Potency result was “inactive”.

`CC(O)CNCC(C)O` (configuration not stated): the Potency entry was “inactive”.

In the case of `OCc1ccccc1O`, the Potency entry is “inactive”.

As to `CCOC(=O)c1cccc(N)c1`, the Potency entry was “inactive”.

In the case of `CNCCO`, the Potency entry is “inactive”.

On to `N#CCN(CC#N)CCN(CC#N)CC#N`, for which the Potency result is “inactive”.

In the case of `CCCOCCOCCOCCO`, the Potency entry was “inactive”.

The next experiment deals with 5-hydroxytryptamine receptor 2A (Homo sapiens) (UniProt P28223). The experiment can be described thus: 5-hydroxytryptamine receptor 2A (HTR2A) small molecule antagonists, cell-based qHTS assay (AID 1963586). Note: nearly all actives have a fitted effect of over 45% in size. Note: potency is the fitted concentration of half-maximal effect. To be noted: HTR2A-CHO cells, DOI-induced calcium flux, fluorescence; series mostly up to 61.5 µM. Put shortly:
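Antagonist-mode intracellular calcium assay: DOI (4 nM) added after 5 min compound pre-incubation at room temperature to dye-loaded HTR2A-CHO cells. Fluorescence followed for 3 min, sampled every second.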
With `O=Cc1cccc([N+](=O)[O-])c1`, the Potency result was “inactive”.

As to `CC(COCCO)OCCO` (configuration not stated), the Potency entry was “inactive”.

Take `NC(=O)N[C@@H](CCC(=O)O)C(=O)O`: the Potency is 8.18 µM (active).

`COc1ccc2cc(C=O)ccc2c1`: the Potency entry was “inactive”.

On to `CC(O)CCCCn1c(=O)c2c(ncn2C)n(C)c1=O` (configuration not stated), for which the Potency result was “inactive”.

Take `NC(=O)CCCCC(N)=O`: the Potency result is “inactive”.

In the case of `NCC1CCCC(CN)C1` (configuration not stated), the Potency result was “inactive”.

`CC(=O)CC(=O)Nc1ccc2[nH]c(=O)[nH]c2c1`: the Potency result is “inactive”.

With `Oc1ccc(O)c2c(O)cccc12`, the Potency result is “inactive”.

For the compound `CCCOC(C)=O`, the Potency entry is “inactive”.

For `CCCCCCCCCCCC[N+](C)(C)CCCS(=O)(=O)[O-]`, the Potency entry is “inactive”.

On to `CC(C)=C1CC[C@@H](C)CC1=O`, for which the Potency entry was “inactive”.

On to `O=C(O)c1ccc([N+](=O)[O-])cc1`, for which the Potency entry was “inactive”.

Regarding `C=CCCCCCCCCC(=O)OCCCC`, the Potency entry was “inactive”.

For the compound `CC(=O)NCCO`, the Potency entry is “inactive”.

As for `NNC(=O)c1cccc(C(=O)NN)c1`, the Potency entry was “inactive”.

On to `O=C(C(=O)c1ccco1)c1ccco1`, for which the Potency result was “inactive”.

For the compound `COc1ccc(Cl)cc1C`, the Potency result was “inactive”.

Turning to `Nc1ncnc2c1ncn2Cc1c(F)cccc1Cl`, the Potency result was “inactive”.

As for `NC(=S)Nc1cccc2ccccc12`, the activity, negative = inhibition is 12.8% [at 5.62 µM].

With `NCCOCCN`, the Potency entry was “inactive”.

Turning to `O=C1OC(CN2CCOCC2)CN1/N=C/c1ccc([N+](=O)[O-])o1` (configuration not stated), the Potency result is “inactive”.

On to `N[C@H]1C(O)O[C@H](CO)[C@@H](O)[C@@H]1O` (some centres not stated), for which the Potency entry is “inactive”.

Consider `C=C(C)[C@H]1CC=C(C)CC1`, for which the Potency result is “inactive”.

As to `CC1=CC[C@@H](C(C)(C)O)CC1`, the Potency result is “inactive”.

In the case of `CCCCCCCCCCCCCCC(=O)O`, the Potency entry is “inactive”.

For `CC(COC(=O)c1ccccc1)OC(=O)c1ccccc1` (configuration not stated), the Potency result is “inactive”.

Turning to `F[Si-2](F)(F)(F)(F)F`, the Potency result was “inactive”.

On to `NNS(=O)(=O)c1ccc(Oc2ccc(S(=O)(=O)NN)cc2)cc1`, for which the Potency result was “inactive”.

For `O=C(O)CONC(=O)c1ccccc1`, the Potency entry is “inactive”.

In the case of `OCC1CC2CC1C1CCC(CO)C21` (configuration not stated), the Potency result is “inactive”.

In the case of `O=C1CCC(=O)N1`, the Potency result was “inactive”.

Regarding `CCC(=O)OC/C=C(\C)CCC=C(C)C`, the Potency entry is “inactive”.

Turning to `CC(O)CNCC(C)O` (configuration not stated), the Potency entry is “inactive”.

Regarding `OCc1ccccc1O`, the Potency result is “inactive”.

Take `CCOC(=O)c1cccc(N)c1`: the Potency result is “inactive”.

Regarding `CNCCO`, the Potency entry was “inactive”.

Consider `N#CCN(CC#N)CCN(CC#N)CC#N`, for which the Potency result was “inactive”.

With `CCCOCCOCCOCCO`, the Potency result was “inactive”.
